About 5,900 (0.91%) of roughly 650,000 compounds were called active. No stated cut-off is given here; in the data, active means inhibition above about 50%; inactive means the rest. What follows is part of a selection rich in actives, with near analogues and random picks from the rest.

The target of this assay is Microphthalmia-associated transcription factor (Homo sapiens) (UniProt O75030). The assay can be described thus: MITF inhibitors, primary screen, biochemical, AlphaScreen, human (AID 1259374).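 Further: 0% = vehicle wells with protein.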 To be noted: AlphaScreen MITF homodimerization, bead proximity signal; at 2.6 µM; hits give high values.
Chain of Microphthalmia-associated transcription factor (Homo sapiens) (O75030 whole entry, looked up): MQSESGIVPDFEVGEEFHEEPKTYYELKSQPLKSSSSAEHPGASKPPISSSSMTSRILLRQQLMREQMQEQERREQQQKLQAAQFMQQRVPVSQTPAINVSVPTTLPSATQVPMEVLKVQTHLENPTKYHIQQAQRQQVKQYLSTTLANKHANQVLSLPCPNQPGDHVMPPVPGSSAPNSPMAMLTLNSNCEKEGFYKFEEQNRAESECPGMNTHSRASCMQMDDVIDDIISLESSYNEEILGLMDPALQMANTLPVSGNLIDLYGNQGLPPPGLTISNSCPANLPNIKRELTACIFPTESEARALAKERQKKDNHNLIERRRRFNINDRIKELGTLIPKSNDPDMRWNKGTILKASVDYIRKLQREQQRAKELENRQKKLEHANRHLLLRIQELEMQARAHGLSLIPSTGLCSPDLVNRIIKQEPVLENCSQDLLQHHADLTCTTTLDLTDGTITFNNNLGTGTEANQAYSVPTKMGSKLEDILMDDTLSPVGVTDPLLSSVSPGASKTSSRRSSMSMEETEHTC
Consider `O=C(Nc1nccs1)C(c1ccccc1)c1ccccc1`, for which the inhibition is -0.78% (inactive).

`Cc1ccc(OCCCNC2CCCC2)c(I)c1`: the inhibition is 29.7% (inactive).

`CC(=O)NC(c1cccs1)c1cc(Cl)c2cccnc2c1O` (stereo not drawn): the inhibition was 59.1% (active).

For the compound `Cc1cc(NC(=O)Cn2cnc3c2c(=O)n(C)c(=O)n3C)no1`, the inhibition is 18% (inactive).

On to `O=C(Nc1cccc(O)c1)c1ccc2c(c1)C(=O)N(Cc1cccnc1)C2=O`, for which the inhibition is -1.4% (inactive).

For `COc1cccc(/C=N/NC(=O)COc2cccc(Cl)c2)c1`, the inhibition was 1.05% (inactive).

With `COc1ccc(/C=C/C(=O)OCCN2CCOCC2)cc1`, the inhibition is 12.6% (inactive).

For the compound `COc1cc(Nc2nc(-c3ccc(OC)c(OC)c3)nc3ccccc23)cc(OC)c1`, the inhibition was -23% (inactive).

As for `CCOc1ccc(Nc2n[nH]c(C)c2[N+](=O)[O-])cc1`, the inhibition is -3.22% (inactive).

Regarding `O=C(N/N=C/c1ccccc1Cl)C(=O)N/N=C/c1ccccc1Cl`, the inhibition was 17.2% (inactive).

As to `Cc1cc(S(=O)(=O)NC2CCCC2)ccc1-n1cnnn1`, the inhibition was -4.47% (inactive).

On to `O=C1NC(=S)N(c2ccccc2)C(=O)/C1=C/c1ccccc1`, for which the inhibition is 17.4% (inactive).

Take `COC(=O)c1ccc(NC(=O)/C(=C\c2ccco2)NC(=O)c2ccccc2Cl)cc1`: the inhibition is -0.56% (inactive).

In the case of `CC(C)Nc1cc(N2CCN(c3ncccn3)CC2)c2noc3c2c1C(=O)c1ccccc1-3`, the inhibition is 5.09% (inactive).

For the compound `O=C(Nc1nc2ccccc2n1CCOc1ccc(F)cc1)c1ccc(Cl)cc1`, the inhibition was -6.19% (inactive).

For the compound `Fc1cccc(Cl)c1CSc1nnc2ncccn12`, the inhibition is -8.92% (inactive).

As to `C[C@@H]1CN(Cc2nnnn2CC(=O)N2CCc3ccccc3C2)C[C@H](C)O1`, the inhibition is 12.1% (inactive).

Consider `CN1CCN(CC(O)COc2ccc3ccccc3c2)CC1` (stereo not drawn), for which the inhibition was 18.6% (inactive).

In the case of `CN1CCN(CCOCCOc2ccccc2Cl)CC1`, the inhibition was 53.8% (active).

For `O=C(CNCc1ccc(F)cc1)Nc1ccc(N2CCCC2)cc1`, the inhibition is 53.1% (active).

As for `COc1ccc(-n2nc(C(=O)N3CCC(C(N)=O)CC3)c3ccccc3c2=O)c(OC)c1`, the inhibition was 11.6% (inactive).

Consider `Cc1nnc(SCC(=O)N2c3ccccc3Sc3ccccc32)nc1C`, for which the inhibition is -1.53% (inactive).

Take `CC(=O)Nc1cccc(NC(=O)Cn2cnc3c(nnn3Cc3ccccc3F)c2=O)c1`: the inhibition was 11.8% (inactive).

With `COc1ccc(CCNC(=S)NCCCn2ccnc2)cc1`, the inhibition is 8.73% (inactive).

Take `COc1ccc(NC(=O)c2cc3n(n2)C(C(F)(F)F)CC(c2ccc(OC)c(OC)c2)N3)cc1OC` (stereo not drawn): the inhibition was 63.8% (active).

As for `Cc1ccc2c(c1)-c1c(cnn1CC(=O)NCc1ccccn1)CO2`, the inhibition was -4% (inactive).

With `O=C(Cc1cccc(Cl)c1)NCc1ccccc1`, the inhibition was -1.38% (inactive).

As to `Cc1ccc(C)n1C(Cc1ccccc1)C(=O)O` (stereo not drawn), the inhibition was 66.9% (active).

On to `CN1CCc2cc(CNC(=O)CC3C(=O)NCCN3CCc3ccccc3)ccc21` (stereo not drawn), for which the inhibition was -15.3% (inactive).

As for `CC(=O)c1ccc(N2CN=C3SCC(=O)N3C2)cc1`, the inhibition is 9.73% (inactive).

Turning to `Cn1c(=O)oc2cc(S(=O)(=O)N3CCC(C(=O)NC(C)(C)C)CC3)ccc21`, the inhibition is 70.2% (active).

Turning to `COCCN(CCOC)C(=O)CSc1nnc2nc(C)cc(C)n12`, the inhibition was 9.62% (inactive).

As to `O=C(c1cccc(Cl)c1)N1CCN(Cc2cccnc2)CC1`, the inhibition is 59.4% (active).

Take `COc1ccccc1/C=C/CN1CCN(C)CC1`: the inhibition is 44.2% (inactive).

Turning to `CCN(CC)CCNC(=O)c1sc2ncn(Cc3ccccc3F)c(=O)c2c1C`, the inhibition was -7.31% (inactive).

In the case of `O=c1[nH]nc(SCc2ccc(Cl)cc2)c(=O)[nH]1`, the inhibition was 4.19% (inactive).

Consider `CC(CCn1cccn1)NC(=O)CCc1nnc(-c2ccccc2)o1` (stereo not drawn), for which the inhibition is 1.03% (inactive).

Consider `COc1ccc(NC(=O)C2(N(C)C(=O)Cn3nnnc3N)CCCCC2)cc1`, for which the inhibition is 5.13% (inactive).

Turning to `Cc1ccc(/C=C2\SC(=S)N(c3cccc(O)c3)C2=O)o1`, the inhibition was 13.4% (inactive).

`Cc1ccc(N2C(=O)CN(S(C)(=O)=O)CC2(C)C(=O)NC2CCCC2)cc1C` (stereo not drawn): the inhibition was -2.11% (inactive).

`CCCCCCOC(=O)c1cc(C(=O)OCCCCCC)c(C)nc1C`: the inhibition is 55.6% (active).

In the case of `COc1ccc(Cl)cc1-c1nc(SCC(=O)Nc2ccc([N+](=O)[O-])cc2C#N)n[nH]1`, the inhibition is 5.04% (inactive).

Turning to `O=C(NC1CSC/C1=N\Nc1cc([N+](=O)[O-])cc([N+](=O)[O-])c1)c1ccccc1` (stereo not drawn), the inhibition is 18% (inactive).

Turning to `CC(C)c1c(O)nc(SCC(=O)NC(C)(C)C)[nH]c1=O`, the inhibition was 9.94% (inactive).

In the case of `Oc1c(CN2CCN(c3cccc(Cl)c3)CC2)cc(Br)c2cccnc12`, the inhibition was -1.04% (inactive).

As to `CC(=O)Nc1cccc(NC(=O)CSc2nc(C(C)(C)C)nc3ccccc23)c1`, the inhibition is 16.8% (inactive).

For `CC(=O)C1=C(O)C(=O)N(CCCN(C)C)C1c1ccc(Br)cc1` (stereo not drawn), the inhibition was 4.38% (inactive).

On to `O=C(Nc1ccc2c(c1)OCO2)C(c1ccccc1)N1CCC(Cc2ccccc2)CC1` (stereo not drawn), for which the inhibition is -8.34% (inactive).

For the compound `C=CCn1c(SCC(=O)Nc2nc3ccccc3s2)nc(O)cc1=O`, the inhibition is 67% (active).

As for `Cc1noc(C)c1-c1cccc(C(=O)NCCCN2CCCC2=O)c1`, the inhibition was 12.4% (inactive).

`O=[N+]([O-])c1ccccc1CN1CCN(Cc2cccnc2)CC1`: the inhibition is 61.9% (active).

As to `CSc1nnc(SCc2nc3sc(C(=O)O)c(C)c3c(=O)[nH]2)s1`, the inhibition was 55.8% (active).

As to `C/C(=N\c1ccccn1)c1c(O)c2ccccc2oc1=O`, the inhibition is 5.79% (inactive).

Take `COCCn1nnnc1C(c1ccc2ncccc2c1)N1CCOCC1` (stereo not drawn): the inhibition is 12% (inactive).

Regarding `CCN(CCN(C)C)Cc1c(Cl)cccc1Cl`, the inhibition is 56.6% (active).

Regarding `CCOc1cc(/C=N/O)ccc1OCc1cccc(F)c1`, the inhibition is 9.06% (inactive).

With `CC(=O)/C=C/c1oc2ccccc2c1-c1ccc(C)o1`, the inhibition is 21.6% (inactive).

With `CC(Oc1cccc(Cl)c1)C(=O)Nc1ccccc1C(=O)N1CCN(Cc2ccccc2)CC1` (stereo not drawn), the inhibition is 4.29% (inactive).

`O=C(C1CCN(Cc2nc3ccccc3[nH]2)CC1)N1CCN(c2ccc(Cl)nn2)CC1`: the inhibition was -4.97% (inactive).

Regarding `COc1ccc(CN2CCC(C(=O)N3CCN(Cc4ccccc4)CC3)CC2)cc1`, the inhibition was 52% (active).

For the compound `O=c1[nH]nc(SCc2cn3cc(Cl)ccc3n2)c(=O)[nH]1`, the inhibition is -5.72% (inactive).

As to `O=S(=O)(c1ccc(F)cc1)N1CCN(Cc2ccccc2C(F)(F)F)CC1`, the inhibition is 59.6% (active).

`CCOC(=O)C1=C(C)N=C2SCC(=O)N2C1c1cc(OC)c(OC)c(OC)c1` (stereo not drawn): the inhibition is 15.1% (inactive).

Broadly, the inhibition is the relative decrease from the control value, in per cent.

(Values after PubChem BioAssay AID1259374 (The Scripps Research Institute Molecular Screening Center, 2018).)
